Assay results published in PubChem BioAssay AID1159580 (chemical genetic matrix, 2015).
The whole screen tested about 5,500 compounds, of which about 2,000 (36%) were called active. Another 18% or so got no clear call; they are omitted. Rule as the data show it: active = normalized growth mostly below about 0.91 (no sharp cut-off); inconclusive = no clear call, values can overlap the other calls; inactive = mostly above about 0.92. Some of the results follow.

Test: chemical genetic growth profiling, strain panel (AID 1159580);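 also: tested at 20 µM; growth read once vehicle control cultures reached saturation at 30 °C; 1 = growth at the plate median or of vehicle wells; lower values mean less growth of the strain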
Details: growth OD

Measured: normalized growth

N#Cc1ccc2c(c1)N(CCCN1CCC(O)CC1)c1ccccc1S2
inactive: S. cerevisiae deletion strains, locus YJR075W, strain HOC1, active compounds read low 1.03 | S. cerevisiae deletion strains, locus YKL009W, strain mrt4, active compounds read low 1.01 | S. cerevisiae deletion strains, locus YKL068W, active compounds read low 1.01 | S. cerevisiae deletion strains, locus YKL085W, strain MDH1 (second series), active compounds read low 1.04 | S. cerevisiae deletion strains, locus YKL085W, strain MDH1, active compounds read low 1.04 | S. cerevisiae deletion strains, locus YKL160W, strain elf1, active compounds read low 0.998 | S. cerevisiae deletion strains, locus YKL190W, strain CNB1, active compounds read low 1.01 | S. cerevisiae deletion strains, locus YKR001C, strain vps1, active compounds read low 1.02 | S. cerevisiae deletion strains, locus YKR026C, strain gcn3, active compounds read low 0.995 | S. cerevisiae deletion strains, locus YKR091W, strain srl3, active compounds read low 0.995 | S. cerevisiae deletion strains, locus YLL001W, strain dnm1, active compounds read low 0.996 | S. cerevisiae deletion strains, locus YLL026W, active compounds read low 0.987 | S. cerevisiae deletion strains, locus YLL041C, strain sdh2, active compounds read low 0.996 | S. cerevisiae deletion strains, locus YLR027C, strain aat2, active compounds read low 0.992 | S. cerevisiae deletion strains, locus YLR039C, strain RIC1, active compounds read low 1.08 | S. cerevisiae deletion strains, locus YLR058C, strain SHM2, active compounds read low 1.01 | S. cerevisiae deletion strains, locus YLR102C, strain apc9, active compounds read low 1.02 | S. cerevisiae deletion strains, locus YLR113W, strain HOG1, active compounds read low 1.05 | S. cerevisiae deletion strains, locus YLR221C, strain rsa3, active compounds read low 0.995 | S. cerevisiae deletion strains, locus YLR258W, strain gsy2, active compounds read low 0.977 | S. cerevisiae deletion strains, locus YLR262C, strain YPT6 (second series), active compounds read low 1.02 | S. cerevisiae deletion strains, locus YLR262C, strain YPT6, active compounds read low 1.07 | S. cerevisiae deletion strains, locus YLR268W, strain sec22, active compounds read low 1.01 | S. cerevisiae deletion strains, locus YLR320W, strain mms22, active compounds read low 0.959 | S. cerevisiae deletion strains, locus YLR330W, strain CHS5, active compounds read low 1 | S. cerevisiae deletion strains, locus YLR342W, strain FKS1 (second series), active compounds read low 0.989 | S. cerevisiae deletion strains, locus YLR342W, strain FKS1, active compounds read low 0.992 | S. cerevisiae deletion strains, locus YLR357W, strain rsc2, active compounds read low 0.969 | S. cerevisiae deletion strains, locus YLR370C, strain arc18, active compounds read low 0.994 | S. cerevisiae deletion strains, locus YLR371W, strain rom2, active compounds read low 1.02 | S. cerevisiae deletion strains, locus YLR384C, strain iki3, active compounds read low 0.986 | S. cerevisiae deletion strains, locus YLR418C, strain cdc73, active compounds read low 1 | S. cerevisiae deletion strains, locus YML016C, strain PPZ1, active compounds read low 1.01 | S. cerevisiae deletion strains, locus YML032C, strain rad52, active compounds read low 1.01 | S. cerevisiae deletion strains, locus YML120C, strain ndi1, active compounds read low 0.994 | S. cerevisiae deletion strains, locus YML124C, strain tub3, active compounds read low 1.02 | S. cerevisiae deletion strains, locus YMR058W, strain fet3, active compounds read low 0.999 | S. cerevisiae deletion strains, locus YMR078C, strain ctf18, active compounds read low 1.02 | S. cerevisiae deletion strains, locus YMR125W, strain sto1, active compounds read low 0.966 | S. cerevisiae deletion strains, locus YMR129W, active compounds read low 0.997 | S. cerevisiae deletion strains, locus YMR205C, strain PFK2, active compounds read low 0.935 | S. cerevisiae deletion strains, locus YMR223W, strain ubp8, active compounds read low 1.01 | S. cerevisiae deletion strains, locus YMR231W, strain pep5, active compounds read low 1 | S. cerevisiae deletion strains, locus YMR263W, strain SAP30, active compounds read low 1.02 | S. cerevisiae deletion strains, locus YMR307W, strain GAS1, active compounds read low 1.04 | S. cerevisiae deletion strains, locus YNL067W, strain RPL9B, active compounds read low 1.01 | S. cerevisiae deletion strains, locus YNL071W, strain lat1, active compounds read low 0.96 | S. cerevisiae deletion strains, locus YNL128W, strain TEP1, active compounds read low 1.01 | S. cerevisiae deletion strains, locus YNL153C, strain GIM3, active compounds read low 1 | S. cerevisiae deletion strains, locus YNL183C, strain NPR1, active compounds read low 0.983 | S. cerevisiae deletion strains, locus YNL209W, strain ssb2, active compounds read low 0.993 | S. cerevisiae deletion strains, locus YNL233W, strain BNI4, active compounds read low 0.998 | S. cerevisiae deletion strains, locus YNL248C, strain rpa49, active compounds read low 0.997 | S. cerevisiae deletion strains, locus YNL250W, strain rad50, active compounds read low 1.04 | S. cerevisiae deletion strains, locus YNL271C, strain bni1, active compounds read low 1.03 | S. cerevisiae deletion strains, locus YNL298W, strain CLA4, active compounds read low 1.02 | S. cerevisiae deletion strains, locus YNL307C, strain MCK1, active compounds read low 1 | S. cerevisiae deletion strains, locus YNL322C, strain KRE1 (second series), active compounds read low 0.995 | S. cerevisiae deletion strains, locus YNL322C, strain KRE1, active compounds read low 1.01 | S. cerevisiae deletion strains, locus YNR049C, strain mso1, active compounds read low 0.991 | S. cerevisiae deletion strains, locus YNR052C, strain pop2, active compounds read low 1.02 | S. cerevisiae deletion strains, locus YOL006C, strain TOP1, active compounds read low 1.01 | S. cerevisiae deletion strains, locus YOL012C, strain htz1 0.994 | S. cerevisiae deletion strains, locus YOL147C, strain pex11, active compounds read low 1.02 | S. cerevisiae deletion strains, locus YOR001W, strain rrp6, active compounds read low 0.981 | S. cerevisiae deletion strains, locus YOR061W, strain CKA2, active compounds read low 1.01 | S. cerevisiae deletion strains, locus YOR069W, strain VPS5, active compounds read low 1.01 | S. cerevisiae deletion strains, locus YOR070C, strain gyp1, active compounds read low 1.04 | S. cerevisiae deletion strains, locus YOR080W, strain dia2, active compounds read low 0.987 | S. cerevisiae deletion strains, locus YOR083W, strain WHI5, active compounds read low 1 | S. cerevisiae deletion strains, locus YOR106W, strain vam3, active compounds read low 1 | S. cerevisiae deletion strains, locus YOR136W, strain idh2, active compounds read low 1.03 | S. cerevisiae deletion strains, locus YOR144C, strain elg1, active compounds read low 1.02 | S. cerevisiae deletion strains, locus YOR184W, strain ser1, active compounds read low 1.03 | S. cerevisiae deletion strains, locus YOR231W, strain MKK1, active compounds read low 1.08 | S. cerevisiae deletion strains, locus YOR265W, strain rbl2, active compounds read low 0.98 | S. cerevisiae deletion strains, locus YOR270C, strain vph1, active compounds read low 1.02 | S. cerevisiae deletion strains, locus YOR290C, strain snf2, active compounds read low 0.973 | S. cerevisiae deletion strains, locus YOR316C, strain cot1, active compounds read low 1.01 | S. cerevisiae deletion strains, locus YPL051W, strain arl3, active compounds read low 1 | S. cerevisiae deletion strains, locus YPL055C, strain LGE1, active compounds read low 1.02 | S. cerevisiae deletion strains, locus YPL078C, strain atp4, active compounds read low 1 | S. cerevisiae deletion strains, locus YPL106C, strain sse1, active compounds read low 0.963 | S. cerevisiae deletion strains, locus YPL240C, strain hsp82, active compounds read low 1.01 | S. cerevisiae deletion strains, locus YPL241C, strain CIN2, active compounds read low 1 | S. cerevisiae deletion strains, locus YPL256C, strain CLN2, active compounds read low 1.07 | S. cerevisiae deletion strains, locus YPR119W, strain clb2, active compounds read low 1.02 | S. cerevisiae deletion strains, locus YPR141C, strain kar3, active compounds read low 1.02 | S. cerevisiae deletion strains, locus YPR163C, strain tif3, active compounds read low 1.03 | S. cerevisiae deletion strains, locus YPR167C, strain met16, active compounds read low 1.02 | S. cerevisiae deletion strains, strain wtn01, active compounds read low 1.01 | S. cerevisiae strains, strain wild type, active compounds read low 1.01
